Screens deposited in PubChem BioAssay by National Center for Advancing Translational Sciences (NCATS).
Shown are actives, neighbours in structure and some others; about 19% of the full set was active somewhere.
ELG1 repair inh: inhibitors of ELG1-dependent DNA repair in HEK293T cells. HEK293T ELG1-luciferase reporter, luminescence, 16 h; DNA damage induced by 5-fluorouridine. 330,000 compounds, 2.3% hits. Potency, µM (titrated, usually from 46.1 µM), without a hit: at the top dose activity change, negative = inhibition, actives largely listed as inhibitors; note: potency is the fitted concentration of half-maximal effect; nearly all actives have a fitted effect of over 55% in size
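Reporter activity after DNA damage by 5-fluorouridine is monitored. Compound-treated cells incubate 16 hr at 37 °C, then ONE-Glo is added for 30 min before luminescence reading.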
DT40 TDP1 no CPT: qHTS for Inhibitors of human tyrosyl-DNA phosphodiesterase 1 (TDP1): qHTS in cells in absence of CPT; DT40 Tdp1-/- hTDP1 cells, no CPT, ATP luminescence, 48 h; Potency, µM (highest dose often 46.2 µM), for the others: at the highest dose activity change, negative = growth inhibition, hits mostly inhibitors; 420,000 compounds, 15% hits; AID 686978, 2013; note: potency is the fitted concentration of half-maximal effect; nearly all actives have a fitted effect of over 55% in size
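A cellular qHTS used chicken DT40 cells lacking endogenous Tdp1 but carrying stably transfected human TDP1. Compounds were applied without camptothecin, and cell growth kinetics were judged by ATP-dependent luminescence after ≥48 hr.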
HT1080 IDH1KD tx: HT-1080 IDH1 knockdown cell toxicity (counter line) | HT-1080 IDH1 knockdown viability, ATP luminescence, 48 h | Potency, µM (series often up to 46.1 µM), for inactives: at the highest dose activity, negative = toxicity, usual class: cytotoxic | 360,000 compounds, 2% hits;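 note: potency is the fitted concentration of half-maximal effect; 0% = DMSO wells and -100% = cell-free medium wells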
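Knockdown cells (IDH1KD HT-1080) received compounds 2 h after plating at 750 cells/well and were kept 48 h at 37 °C in 5% FBS RPMI. A CellTiter-Glo luminescence read gave % activity for curve fitting.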
HT1080NT lethal: kills 2HG-producing HT-1080-NT fibrosarcoma cells; HT-1080-NT fibrosarcoma viability, CellTiter-Glo ATP luminescence, 48 h; Potency, µM (series often up to 46.1 µM), for the others: at the top dose activity, negative = less viability, actives largely listed as cytotoxic; 360,000 compounds, 1.6% hits;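 note: NT is the 2HG producing partner of a matched IDH1 knockdown line; potency is the fitted concentration of half-maximal effect; 0% = DMSO-treated cells and -100% = media-only wells without cells; nearly all actives have a fitted effect of over 55% in size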
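750 cells/well, RPMI + 5% FBS; 2 h settle, compound pin-transfer, 48 h at 37 degrees C. CellTiter-Glo 10 min RT, luminescence. Normalized to DMSO and media-only wells.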
DT40 TDP1 CPT: growth inhibition of DT40 Tdp1-/-;hTDP1 cells with camptothecin (screen for TDP1 inhibitors) | chicken DT40 Tdp1-/-;hTDP1 cells + 20 nM CPT, ATP luminescence, 48 h | Potency, µM (highest dose often 46.2 µM), without a hit: at the highest dose activity change, negative = growth inhibition, hits mostly inhibitors | 420,000 compounds, 12% hits | AID 686979; note: potency is the fitted concentration of half-maximal effect; nearly all actives have a fitted effect of over 55% in size
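Chicken DT40 Tdp1-/- cells stably complemented with human TDP1 were seeded at 400 cells/well in medium containing 20 nM camptothecin, exposed to pin-transferred compounds, and grown at 37 °C for at least 48 hr. Viability was read as ATP luminescence.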
IL1B secr inh: inflammasome signaling inhibition, IL-1 beta readout. 360,000 compounds, 4.7% hits. THP-1 LPS/ATP IL-1B secretion, AlphaLISA, 16 h; stronger effect = lower value. activity change, % at 57.5 µM; in the data active = activity change below about -50%; inconclusive = mostly about -30% to -49%
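THP-1 cells pretreated 1 hr with compounds (up to 57.5 uM final), then stimulated with LPS (250 ng/mL final) plus ATP (1.25 mM final); secreted IL-1B measured by AlphaLISA after 16 hr, decreased signal indicating inhibition.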
Numbers without * were called inactive. Unless noted, calls come from the whole dose curve; as a rule, active = well fitted curve in the direction sought with a large enough effect; inconclusive = small, poorly fitted or top-dose-only effect, or another doubt; inactive = no such curve, though single readings can be large; an effect the other way counts as inactive or inconclusive. Unless noted, % is set by controls: 0 for no effect and ±100 for the full control effect.

`O=C1CC(N2CCN(Cc3ccc4c(c3)OCO4)CC2)C(=O)N1CCc1ccccc1` (stereo not drawn) gave ELG1 repair inh -17%, DT40 TDP1 no CPT inconclusive, HT1080 IDH1KD tx -6%, HT1080NT lethal -5%, DT40 TDP1 CPT 13µM* and IL1B secr inh 6.
For Cc1nc2n[nH]c(N)c2nc1C the results were DT40 TDP1 no CPT 1%, HT1080 IDH1KD tx 8%, HT1080NT lethal 4%, DT40 TDP1 CPT 5% and IL1B secr inh 0.
`CCCCNC(=O)CCC(=O)NNc1nc2ccccc2c2nc(C)nn12` gave ELG1 repair inh 1%, DT40 TDP1 no CPT inconclusive, HT1080 IDH1KD tx -5%, HT1080NT lethal -5%, DT40 TDP1 CPT -23% and IL1B secr inh 12.
CC(C)CN(C(=O)c1cccc(S(=O)(=O)N2CCN(C)CC2)c1)C1CCS(=O)(=O)C1 (stereo not drawn) was read as ELG1 repair inh 13%, DT40 TDP1 no CPT 7%, HT1080 IDH1KD tx 6%, HT1080NT lethal 1%, DT40 TDP1 CPT 8% and IL1B secr inh -2.
Cc1ccc(NS(=O)(=O)c2sc3ccc(Cl)cc3c2C)cc1 was read as ELG1 repair inh 0%, DT40 TDP1 no CPT inconclusive, HT1080 IDH1KD tx inconclusive, HT1080NT lethal inconclusive, DT40 TDP1 CPT inconclusive and IL1B secr inh -85*.
`CCc1ccccc1NC(=O)C1CCCN(c2cnccn2)C1` (stereo not drawn) gave DT40 TDP1 no CPT 7% and DT40 TDP1 CPT -16%.
For Cn1cccc1/C=N/NC(=O)c1cccnc1 the results were ELG1 repair inh 11%, DT40 TDP1 no CPT -6%, HT1080 IDH1KD tx 19%, HT1080NT lethal -4%, DT40 TDP1 CPT 3% and IL1B secr inh 17.
CNC(=O)c1c(NC(=O)c2cccc(C)c2)sc2c1CCC2 was read as ELG1 repair inh inconclusive, DT40 TDP1 no CPT inconclusive, HT1080 IDH1KD tx -11%, HT1080NT lethal -16% and DT40 TDP1 CPT inconclusive.
Screening COc1ccc(Cc2nnc(SCC(=O)N3CCCCC3)o2)cc1 returned ELG1 repair inh 0%, DT40 TDP1 no CPT 23µM*, HT1080 IDH1KD tx -21%, HT1080NT lethal -4%, DT40 TDP1 CPT 5% and IL1B secr inh -21.
Screening COc1ccc(CN2CCOc3c(cc(-c4ccc(OC)nn4)cc3OC)C2)c(O)c1 returned DT40 TDP1 no CPT -12% and DT40 TDP1 CPT -9%.
`Cc1ccc(C2CC(c3cccc(Br)c3)Nc3nnnn32)cc1` (stereo not drawn) gave ELG1 repair inh 0%, DT40 TDP1 no CPT -19%, HT1080 IDH1KD tx inconclusive, HT1080NT lethal -13%, DT40 TDP1 CPT -26% and IL1B secr inh -7.
`CCOc1ccccc1CNC(=O)c1ccc2c(c1)sc1nc(-c3cccc(OC)c3)cn12` gave DT40 TDP1 no CPT 8.2µM* and DT40 TDP1 CPT 8.2µM*.
For COc1ccc(OC)c(NP2(=O)OCC(C)([N+](=O)[O-])CO2)c1 (stereo not drawn) the results were DT40 TDP1 no CPT -21%, HT1080 IDH1KD tx inconclusive, HT1080NT lethal 18%, DT40 TDP1 CPT -14% and IL1B secr inh 14.
For CN1CCN(c2nnc(-c3ccc(F)cc3)c3ccccc23)CC1 the results were ELG1 repair inh 6%, DT40 TDP1 no CPT 1%, HT1080 IDH1KD tx -14%, HT1080NT lethal 0%, DT40 TDP1 CPT -1% and IL1B secr inh -30.
COc1ccc(CNCC(O)(c2ccccc2)c2ccccc2)cc1OC was read as ELG1 repair inh 23µM*, DT40 TDP1 no CPT 13µM*, HT1080 IDH1KD tx -21%, HT1080NT lethal -11%, DT40 TDP1 CPT -73% and IL1B secr inh -13.
